A short description of the experiment: growth inhibition of WT strain, primary screen, mitochondrial fusion inhibitor project, WT and mutant strains, chemical genetic (AID 1362). As to conditions: mitochondrial fusion phenotypic screen, at 10 µM.
Where [1] appears, read: WT strain, growth inhibition, stronger effect = higher value.

Among all 190,000 compounds or so, about 4,000 (2.1%) were called active. Cut-off read from the data, not from the text of the source: active = inhibition above about 58%; inactive = the rest, inconclusive results apart; tested in S. cerevisiae. For the sample, actives were picked, then their nearest neighbours and some compounds at random.

Usually inhibition stands for the relative decrease from the control value, in per cent.

As for `Cc1cc(C)cc(NC(=O)CSc2ccccc2)c1`, the inhibition reads like this: under setting [1], -4.46% (inactive); (mutant strain inhibition) -13.2%.

As to `COc1c(F)c(F)c(C(=O)O)c(Nc2ccccc2C)c1F`, the inhibition reads like this: under setting [1], 74.2% (active); (mutant strain inhibition) 15.4%.

With `CCOC(=O)N/N=C/c1cn(Cc2ccccc2Cl)c2ccccc12`, the inhibition under setting [1] is -3.34% (inactive) and the inhibition (mutant strain inhibition) was -14.2%.

Consider `COc1cc(NC(=S)N2CCCC(C)C2)c(OC)cc1Cl` (centres undefined), for which the inhibition runs as follows: under setting [1], -3.52% (inactive); (mutant strain inhibition) 1.38%.

As for `O=C(CN1CCN(C2CCCCC2)CC1)Nc1ccccc1N1CCCCC1`, the inhibition is, setting by setting: under setting [1], 6.93% (inactive); (mutant strain inhibition) 0.36%.

For `COc1ccc(OC)c(NC(=O)CN2CCN(C(=O)c3ccco3)CC2)c1`, the inhibition by setting is: under setting [1], -14.9% (inactive); (mutant strain inhibition) -24.9%.

Take `CC[N+]1(CC)CC2=Cc3ccccc3CC2C1` (centres undefined): the inhibition under setting [1] was 0.67% (inactive) and the inhibition (mutant strain inhibition) is -6.63%.

`Cc1cc(=O)oc(C)c1C(=O)NCCN(C)Cc1ccccc1`: the inhibition runs as follows: under setting [1], -0.58% (inactive); (mutant strain inhibition) 11.8%.

Consider `CCNC(=S)NNC(=O)c1ccc2ncccc2c1`, for which the inhibition was -18.5% (inactive) under setting [1] and -0.98% (mutant strain inhibition).

With `COc1ccc(-c2onc(C)c2-c2ccc3c(c2)OCCO3)c(O)c1`, the inhibition reads like this: under setting [1], 21.9% (inactive); (mutant strain inhibition) -8.53%.

In the case of `CC(C)(C)OC(=O)N/N=C/c1cn(-c2ccccc2)nc1-c1cccnc1`, the inhibition is -8.33% (inactive) under setting [1] and -1.71% (mutant strain inhibition).

On to `COc1ccnc(Oc2ccccc2)c1-c1ncn[nH]1`, for which the inhibition under setting [1] was 3.65% (inactive) and the inhibition (mutant strain inhibition) was 2.35%.

In the case of `CCOC(=O)C1(C)NC(c2ccco2)C2C(=O)N(c3ccccc3)C(=O)C21` (centres undefined), the inhibition by setting is: under setting [1], -2.53% (inactive); (mutant strain inhibition) -16.9%.

As for `NC(=O)c1ccccc1N(Cc1ccccc1)S(=O)(=O)c1ccccc1`, the inhibition under setting [1] was -1.27% (inactive) and the inhibition (mutant strain inhibition) is 17.1%.

Turning to `CC(NCc1nc2ccccc2n1C)C12CC3CC(CC(C3)C1)C2` (centres undefined), the inhibition by setting is: under setting [1], 30.5% (inactive); (mutant strain inhibition) 16.6%.

Take `OCC1(Cc2ccccc2)CCN(Cc2cc3ccccc3o2)CC1`: the inhibition by setting is: under setting [1], 24.3% (inactive); (mutant strain inhibition) 36.2%.

As for `N#CCCN(CCC#N)c1nnc(-c2ccccc2)s1`, the inhibition was 73.6% (active) under setting [1] and -2.41% (mutant strain inhibition).

Take `COC(=O)C1=C(C(=O)c2ccc(C)cc2)C(c2ccccc2)n2nnnc2N1` (centres undefined): the inhibition reads like this: under setting [1], 11.5% (inactive); (mutant strain inhibition) 4.37%.

For the compound `Cc1ccc(COc2ccc(/C=N/NC(=O)CN3CCCCC3)cc2)cc1`, the inhibition is, setting by setting: under setting [1], 0.04% (inactive); (mutant strain inhibition) -4.75%.

For `Cc1coc(C)c1C(=O)CC1(O)C(=O)N(C)c2ccc(Cl)cc21` (centres undefined), the inhibition under setting [1] was 5.13% (inactive) and the inhibition (mutant strain inhibition) amounted to 0.33%.

For the compound `O=C1Nc2ccc([N+](=O)[O-])cc2C1=Nc1cccc(CO)c1`, the inhibition reads like this: under setting [1], 0.18% (inactive); (mutant strain inhibition) 6.98%.

In the case of `CCOc1cccc(/C=N/N2C(=O)CSC2=S)c1O`, the inhibition by setting is: under setting [1], -2% (inactive); (mutant strain inhibition) 11.3%.

Consider `CC(Nc1nc(N2CCOCC2)nc2ccccc12)c1ccccc1` (centres undefined), for which the inhibition under setting [1] is 7.41% (inactive) and the inhibition (mutant strain inhibition) was -4.07%.

For `COC(=O)CCNC(=O)c1ccc2[nH]c(C)c(C)c2c1`, the inhibition under setting [1] was 3.23% (inactive) and the inhibition (mutant strain inhibition) was -1.22%.

For the compound `NS(=O)(=O)c1ccc(NC(=S)NC(=O)c2cccc(Br)c2)cc1`, the inhibition is 11% (inactive) under setting [1] and 20.3% (mutant strain inhibition).

Take `c1n[nH]c(NCc2ccc3c(c2)OCO3)n1`: the inhibition under setting [1] is 76.9% (active) and the inhibition (mutant strain inhibition) amounted to 23%.

With `Cc1ccc(Nc2cc(C)nc3c(C)ccc([N+](=O)[O-])c23)cc1`, the inhibition is, setting by setting: under setting [1], 64.8% (active); (mutant strain inhibition) 56.9%.

On to `O=C(Nc1ccc(Cl)cn1)c1ccc2c(c1)OCCO2`, for which the inhibition is 27.3% (inactive) under setting [1] and 29% (mutant strain inhibition).

For `O=S(=O)(O)c1nc2ccccc2n1Cc1ccc(Cl)cc1Cl`, the inhibition runs as follows: under setting [1], 18.7% (inactive); (mutant strain inhibition) 26%.

For the compound `CC1CCN(C(=S)c2cccc([N+](=O)[O-])c2)CC1`, the inhibition by setting is: under setting [1], 7.85% (inactive); (mutant strain inhibition) 23%.

Take `CCc1cccc(C)c1NC(=S)N(CCCN1CCN(C)CC1)Cc1cccs1`: the inhibition reads like this: under setting [1], 4.55% (inactive); (mutant strain inhibition) 8.76%.

`Cc1ccc(C2C3=C(Nc4[nH]n(-c5ccccc5)c(=O)c42)c2ccccc2C3=O)cc1` (centres undefined): the inhibition under setting [1] is -0.51% (inactive) and the inhibition (mutant strain inhibition) was -6.48%.

As to `NC(=O)c1sc2nc3c(c(-c4ccccc4)c2c1N)CCC3`, the inhibition under setting [1] is -6.05% (inactive) and the inhibition (mutant strain inhibition) came out at -18.6%.

On to `CC(C)N1C(=S)SC(C)(C)C1n1oc(=O)n(-c2ccc(Cl)c(Cl)c2)c1=O` (centres undefined), for which the inhibition runs as follows: under setting [1], 76.3% (active); (mutant strain inhibition) 19.9%.

For `CCOc1ccccc1NC(=O)Nc1cc(OC)ccc1OC`, the inhibition runs as follows: under setting [1], -4.32% (inactive); (mutant strain inhibition) 11.2%.

As to `Cc1nn(-c2ccccc2)c2sc(C(=O)N(Cc3ccco3)C(C)C(=O)NC(C)(C)C)cc12` (centres undefined), the inhibition is, setting by setting: under setting [1], 68.7% (active); (mutant strain inhibition) 1.44%.

Take `COCCCNC(=S)NCCNc1nc2cc(C)c(C)cc2cc1C#N`: the inhibition runs as follows: under setting [1], 7.68% (inactive); (mutant strain inhibition) 10.7%.

With `CCCC(=O)Nc1nnc(-c2ccccc2)o1`, the inhibition reads like this: under setting [1], -6.78% (inactive); (mutant strain inhibition) 13.2%.

For the compound `COC(=O)c1sc2ncccc2c1OCc1ccc(Cl)cc1Cl`, the inhibition under setting [1] was 12.8% (inactive) and the inhibition (mutant strain inhibition) was -2.97%.

On to `CC(C)c1ccc(OCC(O)Cn2cnc3ccccc32)cc1` (centres undefined), for which the inhibition was 95.7% (active) under setting [1] and 0.12% (mutant strain inhibition).

On to `Cc1cc(C)cc(OCC(=O)Nc2ccc(S(=O)(=O)Nc3ccccn3)cc2)c1`, for which the inhibition under setting [1] is -6.39% (inactive) and the inhibition (mutant strain inhibition) is -7.44%.

In the case of `C/C(=N\NC(=O)c1cccc(N2CCCC2=O)c1)c1ccc(N)cc1`, the inhibition reads like this: under setting [1], -2.44% (inactive); (mutant strain inhibition) -3.4%.

The record behind these values is PubChem BioAssay AID1362 (SRMLSC, 2008).
